TWEAK-Fn14 inh: inhibitors of TWEAK-Fn14 signaling, primary screen, luciferase reporter cells, uHTS | inhibition, % at 10 µM | AID 1159606, 2016 | 360,000 tested, 2% active | TWEAK-stimulated Fn14 reporter cells, luciferase luminescence, 8 h; in the data active means inhibition above about 50%
hiPSC survival: enhancers of single-cell hiPSC survival, primary screen, ATPlite luminescence; 100% = ROCK inhibitor wells, 0% = DMSO; survival enhancement, % at 20 µM; 360,000 tested, 0.044% active; in the data active means survival enhancement above about 18%;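 further: cells exposed to compounds for 16 hours before the ATP read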
HIF-2a block: HIF-2a reporter inhibitors, primary screen, luminescence, 786-0 RCC cells; 360,000 tested, 0.72% active; AID 624352, 2012; 786-0 RCC cells HIF-2a reporter, luciferase luminescence, overnight; inhibition, % at 18.8 µM;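 active means inhibition of the luminescence signal of 40% or more relative to plate controls, in a single-dose primary screen at 18.75 µM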
KKLEB cytotox: cytotoxicity in KKLEB CF airway cells, primary screen, cytotoxicity control for CF NF-kB inhibitor project, cell-based, uHTS, fluorescence assay plates; KKLEB CF airway cells viability, ATPlite luminescence, overnight; stronger effect = lower value; cells stimulated with P. aeruginosa culture filtrate; activity change (cytotoxicity), % at 5 µM; AID 602141, 2011; 360,000 tested, 0.36% active;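 active means corrected activity change at or below -50% at 5 µM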
CF NFkB block: inhibitors of PAF-induced NF-kB signaling, primary screen, cell-based, GFP fluorescence, uHTS | KKLEB NF-kB-GFP reporter, GFP fluorescence overnight | inhibition, % at 5 µM | 360,000 tested, 0.86% active | AID 588850, 2011;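 active means at least 50% inhibition at 5 µM, scaled per plate between neutral and stimulator controls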;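 further: PAF is a Pseudomonas aeruginosa culture filtrate used as stimulus; plate controls were PAF-stimulated DMSO wells for no effect and unstimulated DMSO wells for full effect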
LGR2 inh: inhibitors of bursicon-induced LGR2 CRE-luciferase signal, primary screen, cell-based, HEK293, CRE-luciferase reporter, bursicon stimulation; Drosophila bursicon receptor LGR2 (rickets); bursicon-stimulated, 4 h; inhibition, % at 9.99 µM; 380,000 tested, 0.35% active;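 active means drop in luminescence signal, shown as inhibition above about 50% in the replicate tests, limit read from the data, passing the limit was not always enough; inconclusive means probably only some replicates passing the limit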;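 further: agonist challenge used bursicon conditioned medium at about half maximal strength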
The depositor's hits bear a star; ? = inconclusive; . = no result given; ! = a repeat was not active. Sampled rows, rich in hits. Any-hit rate of the full collection: about 2.3%.

SMILES	TWEAK-Fn14 inh	hiPSC survival	HIF-2a block	KKLEB cytotox	CF NFkB block	LGR2 inh
CCOC(=O)Cc1csc(N/N=C/c2cccc([N+](=O)[O-])c2)n1	-11	1	-32	6	-7	4
CC(C(=O)O)c1ccc(N2Cc3ccccc3C2=O)cc1 (stereo not drawn)	70*	-5	10	14	-13	.
CN1CCN(Cc2nc3ccccc3c(=O)n2Cc2nc(-c3cccc([N+](=O)[O-])c3)cs2)CC1	11	-1	-14	-7	-13	-1
CO[C@@H]1CN(C)C(=O)c2cc(NC(=O)CC(F)(F)F)ccc2OC[C@@H](C)N(C(=O)C2CCOCC2)C[C@H]1C	.	.	.	.	.	-7
O=C(/C=C/c1ccccc1)Nc1cc(NC(=O)/C=C/c2ccccc2)cc(C(=O)O)c1	2	0	19	16	-6	30
O=C(C[C@H]1CC[C@H]2[C@@H](COC[C@@H](O)CN2Cc2ccc3c(c2)OCO3)O1)Nc1ccc(-c2ccccc2)cc1	.	.	.	.	.	16
O=C(Oc1cccc(C(=S)N2CCOCC2)c1)c1ccccc1	82*	1	8	-9	-1	1
COc1ccc(C(=O)N/N=C\c2coc3ccc(C)cc3c2=O)cc1	54*	0	10	1	37	23
CCC(C(=O)Nc1ccc(S(=O)(=O)Nc2ncccn2)cc1)c1ccccc1 (stereo not drawn)	86*	-1	18	1	-7	15
O=C1S/C(=C\c2ccc(O)c([N+](=O)[O-])c2)C(=O)N1Cc1cccc([N+](=O)[O-])c1	53*	-1	4	15	23	10
C#CCn1c(=NC(=O)c2cc(-c3cccs3)nc3ccccc23)sc2cc(S(N)(=O)=O)ccc21	-5	3	30	-56*	37	16
CC(=O)c1cccc(NC(=O)/C=C/c2ccc([N+](=O)[O-])s2)c1	84*	-4	-96	-12	-20	15
CCC(C)Sc1cc(-c2nc3ccc(C)cn3c2NCc2ccccc2)ccc1OC (stereo not drawn)	78*!	0	-120	-32	58*	-1
Cn1ncc2c(N3CCN(c4ccc(Cl)c(Cl)c4)CC3)ncnc21	85*	0	-71	-20	42	-2
Cc1ccc2nc(-c3ccccc3)nn2c1	94*	-4	20	-10	-17	86*
O=C(Nc1ccccc1N1CCN(C(=O)c2ccccc2)CC1)c1ccc([N+](=O)[O-])o1	-27	0	-8	-3	-25	-2
COCC(=O)N1CC2(C1)[C@H](c1ccc(C3=CCCC3)cc1)[C@H](CO)N2C(=O)COC	.	.	.	.	.	26
COc1ccc(OCc2cc(C(=O)NC3CCOC(C)(C)C3)no2)c2ccccc12 (stereo not drawn)	61*	0	-183	7	-14	-60
CC(=O)C1=C(c2ccc(Br)cc2)C(=O)c2ccccc2C1=O	103*	-2	30	-12	81*	99*
O=C(C[C@H]1CC[C@@H]2[C@H](COC[C@@H](O)CN2C(=O)c2cccnc2)O1)NCc1ccc(-c2ccccc2)cc1	.	.	.	.	.	-20
O=C(C=Cc1ccccc1Cl)c1ccccc1	-3	-3	-96	1	15	-43
C[C@@H]1CN([C@H](C)CO)C(=O)c2cccc(NC(=O)C3CC3)c2O[C@H]1CN(C)C(=O)Nc1cccc2ccccc12	.	.	.	.	.	-1
CCC(=O)NC(c1cccs1)c1ccc2cccnc2c1O (stereo not drawn)	3	0	4	10	6	11
Nc1ccc(-c2nc3c(Cl)c(N)ccc3[nH]2)cc1	61*	-3	14	5	-25	.
C[C@@H]1CN([C@H](C)CO)C(=O)c2cc(C#CCN(C)C)cnc2O[C@H]1CN(C)C(=O)CN1CCOCC1	.	.	.	.	.	-21
SMILES	TWEAK-Fn14 inh	hiPSC survival	HIF-2a block	KKLEB cytotox	CF NFkB block	LGR2 inh
C/C(=N\NC(=O)c1cccc2ccccc12)c1ccccn1	101*	-1	-58	4	-32	9
CN1/C(=C\C(=O)c2cncc(Br)c2)C(C)(C)c2ccccc21	56*	-1	-71	-10	26	-4
N=c1oc2ccccc2cc1C(=O)Nc1ccccc1	78*	-1	-186	-1	4	19
CCOC(=O)c1cnc(Nc2nc3ccccc3o2)nc1CSc1nnc(C)s1	5	1	-112	8	-12	.
O[C@H]1C[C@H](c2ccccc2)N(CC2CCCCC2)C[C@@H]1n1cc(C2CC2)nn1	64*	-1	-50	-10	3	18
COC(=O)c1ccc2nc(-c3ccc(Cl)cc3)c(Cc3ccc(OC)cc3C)n2c1	81*	0	-35	.	.	-9
CC(C)NC(=O)N(C)C[C@H]1Oc2cc(C#C[C@@H](C)O)ccc2S(=O)(=O)N([C@@H](C)CO)C[C@@H]1C	.	.	.	.	.	-2
CO[C@H]1CN(C)C(=O)c2ccc(NC(=O)Nc3ccc(Cl)cc3)cc2OC[C@@H](C)NC[C@@H]1C	.	.	.	.	.	-9
COc1ccccc1Nc1nc(C)cc(C)c1C(N)=O	3	0	9	-2	2	8
Cc1ccc(N/C=C/C(=O)c2cccs2)cc1C	46	-2	-80	-38	-17	63*
COc1ccccc1C(=O)Nc1nc2ccccc2s1	104*	-1	86*	-95*	-20	105*
O=C(Nc1ccc(-c2nc3ccccc3s2)cc1)C1=COCCO1	91*	-4	16	-53*	-14	95*
Cc1ccc(C(=O)N2CC=C(c3ccccc3)CC2)s1	-32	0	-160	13	-38	16
COc1ccc(S(=O)(=O)N(C)C[C@H]2OCCCC[C@@H](C)Oc3ccc(NC(=O)CCC(F)(F)F)cc3C(=O)N([C@H](C)CO)C[C@H]2C)cc1	.	.	.	.	.	5
CCOc1ccc(NC(=O)NCCCN2CCCC2)cc1	90*	-2	13	-8	7	-7
CC1Cc2cc(-c3csc(NC(=O)Cc4ccccc4)n3)ccc2N1S(C)(=O)=O (stereo not drawn)	92*	4	-26	21	-39	32
CC(C)Cc1nc(Cl)c(C#N)c2c1CCCC2	47	0	17	2	36	-11
O=C(Cc1ccccn1)N1CC(=O)N2[C@@H](CO)[C@H](c3ccc(C#CC4CCCC4)cc3)[C@@H]2C1	.	.	.	.	.	-3
COc1cc(-c2coc3c(C(=O)NCc4ccc(OC)c(OC)c4)cccc23)ccc1O	95*	1	-160	-32	4	45
O=C(CSC(=S)N1CCCCC1)c1ccccc1	72*	-2	-42	-6	-36	67*
COc1cccc(-c2cnc3c(c2)C(=O)N([C@H](C)CO)C[C@H](C)[C@H](CN(C)C(=O)NC2CCCC2)O3)c1	.	.	.	.	.	-11

Source: PubChem
